Experimental findings from PubChem BioAssay (EPA / NIEHS) are described below.

Each structure is given as a SMILES string. Calls of active or inactive are those of the source. The calls were made as follows: active = hit-call score of the fitted dose curve at least 0.9, where 1 is the maximum; inactive = score below 0.9.

The nature of assay [1]: CEETOX_H295R_PROG: CeeTox H295R High-throughput Steroidogenesis Assay for Progesterone (PROG) (AID 2283442). Conditions: actives raise or lower the signal. In outline:
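Steps: seed H295R cells and let them adhere overnight; prime 48 h with 10 uM forskolin; dose with compound in DMSO at 0.1% final for 48 h; extract medium steroids with MTBE; measure progesterone by LC-MS/MS. MTT viability was run in the same wells.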

Read-out in assay [2]: Tumor necrosis factor receptor superfamily member 6 (Homo sapiens) (UniProt P25445)
The assay can be described thus: LTEA_HepaRG_FAS: Life Technologies and Expression Analysis (LTEA) Assay for Fas cell surface death receptor (FAS) using HepaRG (AID 2283447). The following applies: mRNA level, 48 h; actives raise or lower the signal. A digest of the protocol: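 FAS transcript level was measured by TaqMan qRT-PCR against three housekeeping genes after 48 h chemical exposure. Cells were HepaRG, 0.5% DMSO vehicle, with a top concentration of 100 uM and half-log dilutions over eight points, in duplicate.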

Read-out in assay [3]: Fatty acid synthase (Homo sapiens) (UniProt P49327)
The assay can be described thus: LTEA_HepaRG_FASN: Life Technologies and Expression Analysis (LTEA) Assay for Fatty Acid Synthase (FASN) using HepaRG (AID 2283448). The following applies: mRNA level, 48 h; actives raise or lower the signal. A digest of the protocol:
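Cells were plated, cultured 48 h, switched to serum-free induction medium, then dosed in duplicate (max 100 uM, half-log dilutions, 0.5% DMSO) for 48 h. RNA was then isolated and FASN quantified by qRT-PCR.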

Read-out in assay [4]: Cyclin D2 (CCND2), CCND2 (gene 894)
Put plainly: LTEA_HepaRG_CCND2: Life Technologies and Expression Analysis (LTEA) Assay for Cyclin D2 (CCND2) using HepaRG (AID 2283449). The following applies: mRNA level, 48 h; actives raise or lower the signal. In outline: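 CCND2 transcript levels, quantified by qRT-PCR and normalised to three housekeeping genes, were fitted bidirectionally against 0.5% DMSO. HepaRG cultures were dosed 48 h in duplicate with an 8-point half-log series up to 100 uM.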

Read-out in assay [5]: Cyclin Dependent Kinase Inhibitor 1A (CDKN1A), CDKN1A (gene 1026)
Put plainly: LTEA_HepaRG_CDKN1A: Life Technologies and Expression Analysis (LTEA) Assay for Cyclin Dependent Kinase Inhibitor 1A (CDKN1A) using HepaRG (AID 2283450). The following applies: mRNA level, 48 h; actives raise or lower the signal. In outline:
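Read-out is CDKN1A mRNA by TaqMan qRT-PCR, normalized to three housekeeping genes and fitted in both directions against the DMSO baseline. Human HepaRG cells were treated 48 h with test chemicals up to 100 uM in half-log steps, 0.5% DMSO.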

Read-out in assay [6]: catalase (CAT), CAT (gene 847)
The assay can be described thus: LTEA_HepaRG_CAT: Life Technologies and Expression Analysis (LTEA) Assay for catalase (CAT) using HepaRG (AID 2283452). The following applies: mRNA level, 48 h; actives raise or lower the signal. In outline:
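Expression of CAT was quantified by TaqMan qRT-PCR with ACTB/GAPDH/POLR2A normalization after 48 h chemical exposure of HepaRG. Eight-point half-log series, top 100 uM, in 0.5% DMSO; gain or loss fitted against vehicle.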

Read-out in assay [7]: flavin-containing dimethylaniline monooxygenases 3 (FMO3), FMO3 (gene 2328)
Put plainly: LTEA_HepaRG_FMO3: Life Technologies and Expression Analysis (LTEA) Assay for flavin-containing dimethylaniline monooxygenases 3 (FMO3) using HepaRG (AID 2283453). Conditions: mRNA level, 48 h; actives raise or lower the signal. A digest of the protocol: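 FMO3 transcript quantified by TaqMan qRT-PCR against three housekeeping genes after 48 h chemical exposure of HepaRG cells. Eight-point half-log series, top 100 uM, 0.5% DMSO vehicle; phenobarbital 1mM induction control; up- or down-regulation fitted.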

Read-out in assay [8]: Cytochrome P450 (CYP1A1), CYP1A1 (gene 1543)
The assay can be described thus: LTEA_HepaRG_CYP1A1: Life Technologies and Expression Analysis (LTEA) Assay for Cytochrome P450 (CYP1A1) using HepaRG (AID 2283454). Conditions: mRNA level, 48 h; actives raise or lower the signal. In outline:
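HepaRG, 48 h post-plating switched to serum-free induction medium; 8-pt conc-response (top 100 uM, half-log, 0.5% DMSO), duplicates, 48 h. Lysis in RLT, TaqMan qRT-PCR for CYP1A1; gain or loss vs DMSO.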

Read-out in assay [9]: CFLAR gene, CFLAR (gene 8837)
Put plainly: LTEA_HepaRG_CFLAR: Life Technologies and Expression Analysis (LTEA) Assay for CFLAR gene using HepaRG (AID 2283455). The following applies: mRNA level, 48 h; actives raise or lower the signal. In outline: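 Transcript level by qRT-PCR (normalized to ACTB, GAPDH and POLR2A) after 48 h chemical exposure of HepaRG cells, top concentration 100 uM with half-log steps, 0.5% DMSO vehicle, duplicates; fitted bidirectionally against DMSO baseline.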

Read-out in assay [10]: Forkhead box O1 (FOXO1), FOXO1 (gene 2308)
The assay can be described thus: LTEA_HepaRG_FOXO1: Life Technologies and Expression Analysis (LTEA) Assay for Forkhead box O1 (FOXO1) using HepaRG (AID 2283456). The following applies: mRNA level, 48 h; actives raise or lower the signal. In outline: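 FOXO1 transcript quantified by qRT-PCR after 48 h chemical exposure (top 100 uM, half-log steps, 0.5% DMSO) of HepaRG cells, housekeeping-normalized (ACTB/GAPDH/POLR2A). Changes fitted in both directions relative to vehicle.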

Read-out in assay [11]: growth arrest and DNA damage 45 (GADD45A), GADD45A (gene 1647)
The assay can be described thus: LTEA_HepaRG_GADD45A: Life Technologies and Expression Analysis (LTEA) Assay for growth arrest and DNA damage 45 (GADD45A) using HepaRG (AID 2283458). The following applies: mRNA level, 48 h; actives raise or lower the signal. In outline:
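Transcript induction or loss, quantified by TaqMan qRT-PCR against three housekeeping genes, is the read-out. HepaRG cells received chemicals for 48 h across eight half-log concentrations from 100 uM in 0.5% DMSO; gain and loss fitted relative to DMSO.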

Read-out in assay [12]: Forkhead box O3 (FOXO3), FOXO3 (gene 2309)
Put plainly: LTEA_HepaRG_FOXO3: Life Technologies and Expression Analysis (LTEA) Assay for Forkhead box O3 (FOXO3) using HepaRG (AID 2283459). Conditions: mRNA level, 48 h; actives raise or lower the signal. A digest of the protocol: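 FOXO3 transcript measured by qRT-PCR (normalized to ACTB, GAPDH, POLR2A) after 48 h exposure of HepaRG cells in serum-free induction medium. Duplicates, eight half-log concentrations up to 100 uM, 0.5% DMSO; gain or loss fitted against DMSO.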

Read-out in assay [13]: ABC Transporter (ABCB1), ABCB1 (gene 5243)
Put plainly: LTEA_HepaRG_ABCB1: Life Technologies and Expression Analysis (LTEA) Assay for ABC Transporter (ABCB1) using HepaRG (AID 2283460). The following applies: mRNA level, 48 h; actives raise or lower the signal. In outline:
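ABCB1 transcript level measured by TaqMan qRT-PCR against three housekeeping genes after 48 h chemical exposure of differentiated HepaRG cells. Top concentration 100 uM, half-log steps, eight points, 0.5% DMSO vehicle; bidirectional fit relative to DMSO.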

Read-out in assay [14]: growth arrest and DNA damage 45 (GADD45B), GADD45B (gene 4616)
Put plainly: LTEA_HepaRG_GADD45B: Life Technologies and Expression Analysis (LTEA) Assay for growth arrest and DNA damage 45 (GADD45B) using HepaRG (AID 2283461). Conditions: mRNA level, 48 h; actives raise or lower the signal. A digest of the protocol:
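HepaRG, ~100,000 cells/well, 48 h plating; serum-free induction medium; cpd 100 uM top, half-log x8, 0.5% DMSO, duplicate, 48 h; lysis in RLT, RNA isolation, qRT-PCR; norm ACTB/GAPDH/POLR2A; bidirectional fit vs DMSO.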

Read-out in assay [15]: ABC Transporter (ABCC3), ABCC3 (gene 8714)
The assay can be described thus: LTEA_HepaRG_ABCC3: Life Technologies and Expression Analysis (LTEA) Assay for ABC Transporter (ABCC3) using HepaRG (AID 2283462). The following applies: mRNA level, 48 h; actives raise or lower the signal. A digest of the protocol:
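Human HepaRG, 48 h dosing, 8-pt half-log series from 100 uM, 0.5% DMSO vehicle, duplicates. ABCC3 mRNA by TaqMan qRT-PCR, housekeeping-normalized; bidirectional curve fit vs DMSO.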

Read-out in assay [16]: ABC Transporter (ABCB11), ABCB11 (gene 8647)
The assay can be described thus: LTEA_HepaRG_ABCB11: Life Technologies and Expression Analysis (LTEA) Assay for ABC Transporter (ABCB11) using HepaRG (AID 2283463). The following applies: mRNA level, 48 h; actives raise or lower the signal. A digest of the protocol:
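ABCB11 transcript levels quantified by TaqMan qRT-PCR against three housekeeping genes after 48 h chemical exposure of HepaRG cultures. Concentrations up to 100 uM in half-log steps, 0.5% DMSO vehicle; both induction and suppression scored.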

Read-out in assay [17]: ABC Transporter (ABCC2), ABCC2 (gene 1244)
The assay can be described thus: LTEA_HepaRG_ABCC2: Life Technologies and Expression Analysis (LTEA) Assay for ABC Transporter (ABCC2) using HepaRG (AID 2283464). The following applies: mRNA level, 48 h; actives raise or lower the signal. A digest of the protocol:
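HepaRG, 48 h post-plating; serum-free induction medium; cpd 8-pt, 100 uM top, half-log, 0.5% DMSO, duplicate, 48 h. Readout: ABCC2 mRNA by qRT-PCR, norm. ACTB/GAPDH/POLR2A. Bidirectional fit vs DMSO baseline.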

Read-out in assay [18]: Broad substrate specificity ATP-binding cassette transporter ABCG2 (Homo sapiens) (UniProt Q9UNQ0)
Put plainly: LTEA_HepaRG_ABCG2: Life Technologies and Expression Analysis (LTEA) Assay for ABC Transporter (ABCG2) using HepaRG (AID 2283465). Conditions: mRNA level, 48 h; actives raise or lower the signal. In outline:
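ABCG2 transcript was quantified by TaqMan qRT-PCR against three housekeeping genes in HepaRG cells. Cells were treated in duplicate for 48 h across an 8-point half-log series up to 100 uM, with 0.5% DMSO vehicle. Gain or loss versus DMSO was fit.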

Read-out in assay [19]: Cyclin D1 (CCND1), CCND1 (gene 595)
Put plainly: LTEA_HepaRG_CCND1: Life Technologies and Expression Analysis (LTEA) Assay for Cyclin D1 (CCND1) using HepaRG (AID 2283451). The following applies: mRNA level, 48 h; actives raise or lower the signal. A digest of the protocol:
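HepaRG plated 48 h, medium switched to serum-free induction medium, chemicals added in duplicate (top 100 uM, half-log steps, 0.5% DMSO) for 48 h, cells lysed, RNA measured by TaqMan qRT-PCR.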

Sequence of Fatty acid synthase (Homo sapiens) (P49327 whole entry, looked up): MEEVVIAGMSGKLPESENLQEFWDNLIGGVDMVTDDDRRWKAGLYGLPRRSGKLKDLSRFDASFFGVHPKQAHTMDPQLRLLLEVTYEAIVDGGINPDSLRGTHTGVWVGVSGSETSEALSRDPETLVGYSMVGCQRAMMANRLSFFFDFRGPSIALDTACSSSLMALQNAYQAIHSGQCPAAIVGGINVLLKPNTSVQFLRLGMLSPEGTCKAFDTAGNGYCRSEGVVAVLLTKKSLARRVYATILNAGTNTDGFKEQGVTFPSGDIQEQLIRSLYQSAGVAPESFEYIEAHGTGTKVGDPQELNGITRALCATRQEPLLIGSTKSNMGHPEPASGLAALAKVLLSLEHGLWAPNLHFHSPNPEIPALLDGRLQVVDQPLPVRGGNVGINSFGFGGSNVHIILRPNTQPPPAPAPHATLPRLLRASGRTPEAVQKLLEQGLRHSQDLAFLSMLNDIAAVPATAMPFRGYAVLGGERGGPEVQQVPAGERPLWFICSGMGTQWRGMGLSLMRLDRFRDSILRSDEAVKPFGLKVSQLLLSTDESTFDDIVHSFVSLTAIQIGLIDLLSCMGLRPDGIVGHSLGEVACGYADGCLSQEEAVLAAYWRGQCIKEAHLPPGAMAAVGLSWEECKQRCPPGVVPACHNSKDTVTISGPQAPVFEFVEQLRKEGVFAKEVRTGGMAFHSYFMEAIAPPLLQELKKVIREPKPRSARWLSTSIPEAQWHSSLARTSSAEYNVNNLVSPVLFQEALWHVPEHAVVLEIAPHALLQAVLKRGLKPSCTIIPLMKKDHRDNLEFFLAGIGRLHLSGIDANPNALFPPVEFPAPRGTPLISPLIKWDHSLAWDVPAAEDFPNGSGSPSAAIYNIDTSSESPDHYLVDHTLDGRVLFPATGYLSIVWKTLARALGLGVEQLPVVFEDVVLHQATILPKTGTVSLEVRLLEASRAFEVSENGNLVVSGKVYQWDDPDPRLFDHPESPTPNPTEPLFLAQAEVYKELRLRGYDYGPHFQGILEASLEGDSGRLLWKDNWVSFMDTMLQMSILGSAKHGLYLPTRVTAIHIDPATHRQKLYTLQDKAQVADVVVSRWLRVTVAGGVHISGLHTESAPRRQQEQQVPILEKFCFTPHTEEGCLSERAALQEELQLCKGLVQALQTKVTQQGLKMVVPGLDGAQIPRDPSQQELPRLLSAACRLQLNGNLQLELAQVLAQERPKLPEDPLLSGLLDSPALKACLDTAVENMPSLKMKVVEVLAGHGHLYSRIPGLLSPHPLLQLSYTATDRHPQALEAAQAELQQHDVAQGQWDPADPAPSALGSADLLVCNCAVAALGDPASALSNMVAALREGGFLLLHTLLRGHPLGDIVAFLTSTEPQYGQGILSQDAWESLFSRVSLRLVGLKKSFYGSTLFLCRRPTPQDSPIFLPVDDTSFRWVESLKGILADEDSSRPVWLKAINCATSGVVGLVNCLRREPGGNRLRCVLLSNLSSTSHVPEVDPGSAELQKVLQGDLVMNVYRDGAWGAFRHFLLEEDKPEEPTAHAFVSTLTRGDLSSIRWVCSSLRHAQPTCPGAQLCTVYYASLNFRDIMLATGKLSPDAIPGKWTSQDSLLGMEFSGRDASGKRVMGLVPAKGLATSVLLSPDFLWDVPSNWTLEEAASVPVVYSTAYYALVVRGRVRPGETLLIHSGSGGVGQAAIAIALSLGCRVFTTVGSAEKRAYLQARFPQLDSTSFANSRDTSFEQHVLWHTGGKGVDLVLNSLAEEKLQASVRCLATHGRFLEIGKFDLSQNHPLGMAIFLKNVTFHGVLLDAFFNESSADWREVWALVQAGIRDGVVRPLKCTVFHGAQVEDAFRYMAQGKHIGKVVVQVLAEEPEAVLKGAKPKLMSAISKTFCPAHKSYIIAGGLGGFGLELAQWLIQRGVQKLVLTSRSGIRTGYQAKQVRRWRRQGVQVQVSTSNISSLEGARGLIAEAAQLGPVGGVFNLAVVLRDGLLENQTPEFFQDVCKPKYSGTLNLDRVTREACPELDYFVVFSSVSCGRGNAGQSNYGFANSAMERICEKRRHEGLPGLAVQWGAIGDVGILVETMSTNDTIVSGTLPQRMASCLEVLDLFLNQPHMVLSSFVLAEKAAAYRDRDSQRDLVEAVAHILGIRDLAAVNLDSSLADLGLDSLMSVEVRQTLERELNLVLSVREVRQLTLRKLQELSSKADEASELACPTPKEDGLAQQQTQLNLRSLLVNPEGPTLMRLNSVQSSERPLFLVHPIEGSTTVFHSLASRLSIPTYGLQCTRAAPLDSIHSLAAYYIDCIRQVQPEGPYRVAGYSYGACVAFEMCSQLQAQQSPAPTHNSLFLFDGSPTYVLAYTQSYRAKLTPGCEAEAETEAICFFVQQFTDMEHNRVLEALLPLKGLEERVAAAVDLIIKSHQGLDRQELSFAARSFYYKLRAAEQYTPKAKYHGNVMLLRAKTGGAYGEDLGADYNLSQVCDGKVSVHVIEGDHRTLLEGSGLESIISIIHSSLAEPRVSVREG
Sequence of Broad substrate specificity ATP-binding cassette transporter ABCG2 (Homo sapiens) (Q9UNQ0 whole entry, looked up): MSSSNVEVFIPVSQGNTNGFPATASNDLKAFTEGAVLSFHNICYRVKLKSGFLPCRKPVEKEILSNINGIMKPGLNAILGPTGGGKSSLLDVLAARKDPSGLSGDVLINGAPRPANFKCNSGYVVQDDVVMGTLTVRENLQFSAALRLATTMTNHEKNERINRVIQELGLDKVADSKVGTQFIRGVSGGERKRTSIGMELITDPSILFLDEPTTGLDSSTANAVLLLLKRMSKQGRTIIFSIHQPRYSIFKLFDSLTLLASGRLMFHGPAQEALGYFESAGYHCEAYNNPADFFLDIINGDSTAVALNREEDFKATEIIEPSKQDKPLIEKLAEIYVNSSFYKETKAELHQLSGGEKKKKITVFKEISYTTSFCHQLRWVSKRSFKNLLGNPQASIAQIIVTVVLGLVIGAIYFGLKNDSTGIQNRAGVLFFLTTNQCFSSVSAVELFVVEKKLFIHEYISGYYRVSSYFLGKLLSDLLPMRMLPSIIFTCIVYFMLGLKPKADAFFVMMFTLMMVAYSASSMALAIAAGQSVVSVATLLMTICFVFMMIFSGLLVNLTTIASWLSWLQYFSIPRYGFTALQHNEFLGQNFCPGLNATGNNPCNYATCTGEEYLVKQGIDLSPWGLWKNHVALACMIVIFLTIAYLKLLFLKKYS

Take `CC=Cc1ccc(O)c(OC)c1`: the result in assay [1], in assay [2], in assay [3], in [4], in assay [5] and in assay [6] was inactive. Besides, the outcome in assay [7], in assay [9], in [10], in [11], in [12] and in [13] was inactive. The outcome in assay [14], in assay [15], in [16], in assay [17] and in [18] was inactive. Also, the AC50 in assay [8] was 50 µM (active).
With `c1cc(-c2ccncc2)ccn1`, the outcome in assay [1], in assay [2], in [3], in [4], in assay [5] and in assay [6] was inactive. Besides, the molecule was classed as inactive in assay [7], in assay [10], in [11], in assay [13], in assay [14] and in [15]. Further, the molecule was classed as inactive in [17] and in [18]. In assay [8], the AC50 was 50 µM (active).
Take `CCCCCCCCCCC`: the outcome in assay [2], in assay [3], in assay [4], in [5], in assay [19] and in [6] was inactive. The molecule was called inactive in assay [7], in assay [9], in [10], in assay [11], in assay [12] and in assay [13]. Besides, the call in [14], in assay [15] and in assay [18] was inactive. Besides, the AC50 in assay [8] is 50 µM (active).

Usually AC50 stands for the concentration at which the activity in the assay is half-maximal.
